Records with an inconclusive call do not appear. A structure can be active in one record and inactive in another. Active and inactive are the calls of the source. Calls follow the shape of the dose curve; as a rule, active = well fitted activation curve with a large enough effect in the repeat runs; inconclusive = weak or mixed curves; inactive = no such curve, though single readings can be large or run the other way.
Each compound was assayed against Nuclear receptor subfamily 1 group I member 2 (Homo sapiens) (UniProt O75469) (assay: Human pregnane X receptor (PXR) small molecule agonists, qHTS assay (AID 1346982; also: nearly all actives have a fitted effect of over 35% in size)). Settings: PXR-Luc HepG2, CYP3A4 luciferase reporter, 24 h; series mostly up to 92.4 µM.
Nuclear receptor subfamily 1 group I member 2 (Homo sapiens), sequence (O75469 whole entry, looked up): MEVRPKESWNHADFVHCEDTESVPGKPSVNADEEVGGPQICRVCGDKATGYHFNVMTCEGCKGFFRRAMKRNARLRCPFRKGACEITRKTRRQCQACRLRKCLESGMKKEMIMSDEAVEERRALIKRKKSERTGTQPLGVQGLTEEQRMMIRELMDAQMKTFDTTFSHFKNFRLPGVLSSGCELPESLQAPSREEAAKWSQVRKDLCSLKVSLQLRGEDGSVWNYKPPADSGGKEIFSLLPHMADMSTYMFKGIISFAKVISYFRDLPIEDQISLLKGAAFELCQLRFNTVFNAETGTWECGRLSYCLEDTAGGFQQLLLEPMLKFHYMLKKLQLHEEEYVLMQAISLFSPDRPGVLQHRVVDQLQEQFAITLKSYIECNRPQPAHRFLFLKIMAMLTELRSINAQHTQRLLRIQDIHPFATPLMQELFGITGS
Source text: National Center for Advancing Translational Sciences [NCATS]
NIH Chemical Genomics Center [NCGC]
U.S. Environmental Protection Agency [EPA]
National Institutes of Environmental Health Sciences [NIEHS]
National Toxicology Program [NTP]
The human pregnane X receptor (hPXR) regulates the expression of several drug metabolizing enzymes and induction of these proteins is a major mechanism for developing drug resistance in cancer. One such key enzyme catalyzing the drug metabolism is cytochrome P450 3A4 (CYP3A4). Changes in CYP3A4 expression affect drug metabolism, thereby reducing the therapeutic efficacy and altering toxicological response to a drug and which finally causes adverse drug interaction. To screen Tox21 libraries for compounds that activate hPXR-mediated CYP3A4 gene expression, PXR-Luc HepG2 cells were used.
PXR-Luc HepG2 cells were dispensed at 2,000 per well in 5uL of assay medium containing 5% charcoal-stripped FBS into white solid bottom 1536-well plates (Corning Life Sciences, Corning, NY) using a Multidrop Combi (Thermo Scientific, Waltham, MA) dispenser. The assay plates were incubated at 37 C and 5% CO2 for 5hr, and then 23nL of compounds dissolved in DMSO and positive control were transferred using a Pintool station (Wako, San Diego, CA). The assay plates were incubated at 37C and 5% CO2 for 24hr. For luciferase read, 4uL of ONE-Glo reagent (Promega Corporation, Madison, WI) was added to each well of the assay plates using Flying Reagent Dispenser (FRD, Aurora Discovery, San Diego, CA) and incubated the assay plates at room temperature for 30min. The luminescence signal was quantified using a ViewLux plate reader (Perkin Elmer, Shelton, CT).
% is scaled to controls: 0 for no effect and ±100 for the full control effect; potency is read from the fitted curve at half-maximal effect.

| Structure (SMILES) | Potency | activation |
| --- | --- | --- |
| c1ccccc1 | inactive |  |
| Cc1cc(C)c(C(=O)P(=O)(c2ccccc2)c2ccccc2)c(C)c1 | 9.69 µM (active) |  |
| Cc1ccc2nc3sc(=O)sc3nc2c1 |  | 20.6% [at 19 µM] (inactive) |
| CO/C=C(/C(=O)OC)c1ccccc1Oc1cc(Oc2ccccc2C#N)ncn1 | 0.686 µM (active) |  |
| O=C(O)/C=C/C(=O)O | inactive |  |
| CC1COC(Cn2cncn2)(c2ccc(Oc3ccc(Cl)cc3)cc2Cl)O1 (centres undefined) | 61.1 µM (active) |  |
| COc1ccc(C(c2ccc(OC)cc2)C(Cl)(Cl)Cl)cc1 | 17.1 µM (active) |  |
| CCOC(=O)C(O)(c1ccc(Cl)cc1)c1ccc(Cl)cc1 | 27.6 µM (active) and inactive |  |
| Cc1cc(C(C)(C)c2ccc(O)c(C)c2)ccc1O | 58.2 µM (active) |  |
| O=C(Nc1ccccc1-c1ccc(Cl)cc1)c1cccnc1Cl | 10.3 µM (active) |  |
| CN1CSC(=S)N(C)C1 | 5.43 µM (active) |  |
| O=S(=O)(C(Cl)(Cl)Cl)C(Cl)(Cl)Cl | inactive |  |
| ClC(Cl)=C(c1ccc(Cl)cc1)c1ccccc1Cl | 30.6 µM (active) |  |
| Nc1ccc([N+](=O)[O-])cc1 | 61.1 µM (active) |  |
| Cc1ccc(N(SC(F)(Cl)Cl)S(=O)(=O)N(C)C)cc1 | inactive |  |
| ClC1=C(Cl)[C@]2(Cl)[C@@H]3[C@@H](Cl)[C@H]4O[C@H]4[C@@H]3C1(Cl)C2(Cl)Cl | 30.6 µM (active) |  |
| COc1cc(OC)c(OC)cc1C=O | inactive |  |
| N#Cc1cc([N+](=O)[O-])ccc1N | inactive |  |
| CC(c1ccccc1)(c1ccc(O)cc1)c1ccc(O)cc1 | 17.2 µM (active) |  |
| Cc1nnc2n1-c1sc(CCc3ccc(CC(C)C)cc3)cc1C(c1ccccc1Cl)=NC2C (centres undefined) | 4.22 µM (active) |  |
| O=C1C(I)=CC(=C(c2cc(I)c(O)c(I)c2)c2ccccc2C(=O)O)C=C1I | 11.9 µM (active) |  |
| CCN(CC)C(=O)Cl | inactive |  |
| CNC(=O)Oc1cc(C)c(SC)c(C)c1 | 61.1 µM (active) |  |
| O=C(O)/C=C\C(=O)O | inactive |  |

Source: PubChem BioAssay (Tox21)
